# From PMC4336329 (PLoS ONE, 2015)
# Hit rate of the full screen: of about 310,000 compounds, about 14,000 (4.5%) showed an effect of 50% or more. Effects have a minus sign here. This is one part of a sample in which strong results are shown more often than they occur.
# Biological target: human ether-à-go-go-related gene (hERG) potassium channel (human, UniProt Q12809)
# Test: primary screen, population patch clamp on CHO cells stably expressing hERG; higher = less effect of the substance
# Experimental: Briefly, Chinese hamster ovary (CHO) cells stably expressing the hERG channel were dislodged from tissue culture flasks and dispensed into PPC plates. […] During the recording, background leak currents were estimated by a 100 ms step to -80 mV from an initial holding potential of -70 mV and subtracted from the subsequent current measurement. The campaign was conducted in two phases using slight differences in recording protocol. In the first phase, the initial voltage pulse used a 100 ms step to -30 mV from a holding potential of -70 mV, a 2 s conditioning step to +25 mV, and a 2 s test step to -30 mV. During the second phase of the screen, the potential during the conditioning step was raised to +45 mV. In both phases of the campaign, a secondary voltage pulse was applied using the same parameters as the second phase initial pulse. The initial and secondary pulses were applied in the absence of compound, and upon application of 1 μM and 10 μM test concentrations. […]
# 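Further: peak tail current of the secondary pulse compared with the same well before compound.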
# human ether-à-go-go-related gene (hERG) potassium channel, sequence (Q12809 whole entry, looked up): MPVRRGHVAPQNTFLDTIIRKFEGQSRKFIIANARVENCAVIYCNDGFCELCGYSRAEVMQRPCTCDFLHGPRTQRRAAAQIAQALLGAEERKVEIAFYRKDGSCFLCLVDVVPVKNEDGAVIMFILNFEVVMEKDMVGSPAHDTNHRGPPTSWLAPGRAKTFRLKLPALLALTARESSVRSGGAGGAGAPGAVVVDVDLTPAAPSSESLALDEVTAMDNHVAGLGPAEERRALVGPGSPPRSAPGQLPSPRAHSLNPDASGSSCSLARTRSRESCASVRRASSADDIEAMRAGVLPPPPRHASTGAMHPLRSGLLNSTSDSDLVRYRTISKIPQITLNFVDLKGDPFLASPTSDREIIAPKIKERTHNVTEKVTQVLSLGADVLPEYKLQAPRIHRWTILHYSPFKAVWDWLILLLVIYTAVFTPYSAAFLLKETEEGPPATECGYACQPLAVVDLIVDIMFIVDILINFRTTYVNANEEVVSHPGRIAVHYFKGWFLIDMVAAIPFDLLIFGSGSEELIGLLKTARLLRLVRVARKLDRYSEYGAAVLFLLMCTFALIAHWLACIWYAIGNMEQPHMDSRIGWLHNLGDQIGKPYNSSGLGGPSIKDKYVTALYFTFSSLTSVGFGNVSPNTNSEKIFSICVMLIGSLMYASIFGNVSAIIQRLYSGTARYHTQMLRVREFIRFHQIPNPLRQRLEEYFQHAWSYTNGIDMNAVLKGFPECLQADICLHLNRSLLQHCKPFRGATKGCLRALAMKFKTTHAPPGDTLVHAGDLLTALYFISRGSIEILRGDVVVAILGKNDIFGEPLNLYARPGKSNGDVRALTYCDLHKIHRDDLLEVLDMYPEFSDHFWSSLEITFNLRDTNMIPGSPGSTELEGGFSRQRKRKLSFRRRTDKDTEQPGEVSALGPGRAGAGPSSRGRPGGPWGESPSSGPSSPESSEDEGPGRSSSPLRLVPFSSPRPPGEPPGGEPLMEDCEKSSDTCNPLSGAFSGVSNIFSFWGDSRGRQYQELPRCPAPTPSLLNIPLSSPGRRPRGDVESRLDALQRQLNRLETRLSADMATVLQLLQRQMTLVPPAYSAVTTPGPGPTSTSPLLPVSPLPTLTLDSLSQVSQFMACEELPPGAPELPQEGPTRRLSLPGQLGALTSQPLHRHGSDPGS
row,SMILES,"hERG current change (%, negative = inhibition) at 10uM [%]"
1,CCn1c(O)c(C=NCc2cccs2)c(=O)[nH]c1=O,-6.15
2,COc1ccc(NC(=O)CN2CCCCCC2)cc1OC,3.79
3,CCOC(=O)c1c(S(=O)(=O)NCCc2ccco2)c(C)n(C)c1C,-1.25
4,Cc1nn(-c2ccccc2)c(N)c1Sc1ccc([N+](=O)[O-])cc1,-75.2
5,COc1ccc(-c2cn(CCC(=O)O)c(-c3ccc(Cl)nc3)n2)cc1,9.6
6,Cc1cccc(NC(=O)CN2CCN(C(=O)c3c(C)nn(Cc4ccccc4)c3C)CC2)c1C,-20.4
7,CS(=O)(=O)c1ccc(Cl)c(NC(=O)c2cccc(N3C(=O)CCC3=O)c2)c1,0.801
8,COC(=O)[C@H](CCSC)NC(=O)Nc1ccc(OC)c(Cl)c1,-6.64
9,O=C1CCCC2=C1C(c1ccc(O)c(Br)c1)C1=C(CCCC1=O)N2c1ccccc1,-33
10,S=C(NCc1ccco1)Nc1cccc(Cl)c1Cl,-3.13
11,COc1cccc2cc(C(C)N(CCCN3CCOCC3)C(=O)Nc3ccccc3)oc12 (stereo not shown),-16.9
12,CC(C)Cc1cc(CN2CCCC(CO)(Cc3cccc(Cl)c3)C2)[nH]n1 (stereo not shown),-52.5
13,COc1ccccc1N1CCc2c(C)nc3c(OC)cccc3c21,-61
14,Cc1ccc(C)c(C(=O)NC(C)c2ccc(-n3ccnc3)cc2)c1 (stereo not shown),-62.4
15,O=C(O)Cc1ccc(NS(=O)(=O)c2ccccc2Cl)cc1,24.4
16,Nc1nc2ccc(C(=O)Nc3ccccc3)cc2s1,7.6
17,CCOc1ccc(-c2nc(CSCC(=O)NCCN3CCOCC3)c(C)o2)cc1,11.3
18,COc1ccc(NC2CCCN(C(=O)c3oc(C)cc3C)C2)cc1OC (stereo not shown),16.2
19,Cc1ccc2c(CN3CCN(CCO)CC3)cc(=O)oc2c1C,-15.5
20,COc1cc2c(cc1OC)[C@H](C)N(C(=O)NCc1ccccc1)CC2,5.78
21,COc1ccc(OCc2cccc(C(=O)Nc3ccc(CN4CCCCC4)cc3)c2)cc1,-72.8
22,CCN(CC)S(=O)(=O)c1ccc2c(c1)nc(SCC(=O)NC1CC1)n2-c1ccccc1OC,-56.2
23,CCn1c(C)[n+](CCOC(C)=O)c2cc(Cl)c(Cl)cc21.[I-],-8.87
24,COc1ccc(OC2CCN(S(=O)(=O)c3ccccc3)CC2)cc1,-11.6
25,Cl.Oc1ccc(C2=CSC3=NCCN23)cc1O,-1.2

row,SMILES,"hERG current change (%, negative = inhibition) at 10uM [%]"
1,CCOC(=O)c1c(NC(=O)c2cccs2)sc(C(=O)N(C)C)c1C,-10.9
2,NC(=O)/C(=C/c1ccco1)NC(=O)/C=C/c1ccccc1,-5.56
3,O=C(c1ccc2c3c(cccc13)C(=O)N(O)C2=O)N1CCCCC1,12.4
4,Cc1cc(C)cc(CC2CC(=O)N(c3ccc([N+](=O)[O-])cc3)C2=O)c1 (stereo not shown),9.78
5,Clc1cccc(CNCCc2ccc3c(c2)OCO3)c1.O=C(O)C(=O)O,-24
6,Cc1cccc(NC(=O)C2NC(=O)CC2c2ccccc2)c1C (stereo not shown),1.2
7,CSc1nnc(CNC(=O)c2ccccc2)n1-c1cccc(C)c1,-6.07
8,Cc1cccc(-n2nnnc2SCC(=O)Nc2ccc(N3CCN(C)CC3)cc2)c1,-55
9,CSc1ccccc1NC(=O)CN(C)C(=O)C1CCN(C(=O)Nc2ccccc2)CC1,-11.4
10,CCC1CCCCN1c1cc(C)nc2cc(-c3cccc(C)c3)nn12 (stereo not shown),-1.65
11,Cc1[nH]nc(-c2ccc(OCc3cnn(-c4ccccc4)c3)cc2O)c1Oc1ccc(F)cc1,22.6
12,C[N+]1(CC(O)COCC2COc3ccccc3O2)CCOCC1.[I-] (stereo not shown),18.3
13,COc1ccc(S(=O)(=O)N2CCCCCC2)cc1C(=O)N(C)Cc1ccccc1F,-53.2
14,CC1CN(C(=O)c2ccc(NS(=O)(=O)c3ccc(F)cc3)cc2)CC(C)O1 (stereo not shown),3.67
15,CCC(=O)Nc1nc2ccc(NC(=O)c3cc(OC)c(OC)c(OC)c3)cc2s1,-9.76
16,Cc1cccc(NC(=O)CCc2c(C)nn(-c3ccc(N4CCOCC4)nn3)c2C)c1,3.98
17,CCc1nnc(NC(=O)CSc2nc3[nH]c(=O)cc(O)c3s2)s1,-0.838
18,Cc1cc(/C=C2\C(=O)NC(=O)N(Cc3ccccc3Cl)C2=O)c(C)n1-c1ccc(C(=O)O)cc1,46
19,Cc1[nH]c2ccccc2c1C(=O)C(=O)NCC1CCCO1 (stereo not shown),6.3
20,O=C1CS/C(=N/N=C/c2ccccc2)N1Cc1ccco1,1.4
21,C=CCNC(=O)Nc1cc(Cl)ccc1OC,7.65
22,CCOc1ccc(C(=O)COC(=O)Cn2cnc3c2c(=O)n(C)c(=O)n3C)cc1,-13.5
23,O=C1CC[C@H](O)CCN1[C@H](CSc1ccccc1)Cc1ccccc1,-21.7
24,CN(Cc1ccccc1)C1=CC(=[N+]2CCCC2)CC(C)(C)C1.[I-],-55.4
